# Reference: the supplement of paper PMC8728848
# Shown is part of a subset that was picked to be rich in the strongest signals.
# B1: CCL1 (Coprinopsis cinerea) (protein)
# chain: MDTQAKPPAGRYVIYNRVLSPNGEKLALTYPGYQREALTLTPLHHSANQIWILNNWDATTSSLTPETARNTQVGWGSGNVPIVLPPGNYVWTLASSAGGYIIQDGGKTVYWNAGEAVANTKVSIGGDNGLQARWIFERV
# Experiments:
# Test in all cases: glycan array binding signal (z-score within array); higher = stronger binding
# Details in all cases: glycan notation: IUPAC condensed, linker removed
# Gal6S(b1-3)GlcNAc = molecular target: Gal6S(b1-3)GlcNAc
# Outline: (§1)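 Glycan array data were curated from 3228 arrays in the Consortium for Functional Glycomics database and kept only where the protein sequence was available. Glycan names were converted to IUPAC-condensed notation, and columns mapping to the same glycan were averaged. The binding signal is a within-array Z-score, averaged across arrays of the same protein sequence at different concentrations or buffers and across linkers. Negative Z-scores can be read as non-binding.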
# GalNAc(b1-4)GlcNAc = molecular target: GalNAc(b1-4)GlcNAc
# Outline: as §1
# Glc(b1-4)Glc = molecular target: Glc(b1-4)Glc
# Outline: as §1
# Glc(b1-6)Glc = molecular target: Glc(b1-6)Glc
# Outline: as §1
# [1] = molecular target: Man(a1-2)Man(a1-3)[Man(a1-2)Man(a1-6)]Man
# Outline: as §1
# [2] = molecular target: Man(a1-2)Man(a1-6)[Man(a1-3)]Man(a1-6)[Man(a1-2)Man(a1-2)Man(a1-3)]Man(b1-4)GlcNAc(b1-4)GlcNAc
# Outline: as §1
# [3] = molecular target: Neu5Ac(a2-3)Gal(b1-3)GalNAc(b1-4)[Neu5Ac(a2-3)]Gal(b1-4)Glc
# Outline: as §1
# [4] = molecular target: Neu5Ac(a2-3)Gal(b1-3)GlcNAc
# Outline: as §1
# [5] = molecular target: Neu5Ac(a2-3)Gal(b1-3)[Neu5Ac(a2-6)]GalNAc
# Outline: as §1
# [6] = molecular target: Neu5Ac(a2-3)Gal(b1-4)GlcNAc(b1-3)Gal(b1-4)[Fuc(a1-3)]GlcNAc
# Outline: as §1
# [7] = molecular target: Neu5Ac(a2-3)Gal(b1-4)[Fuc(a1-3)]GlcNAc(b1-3)Gal
# Outline: as §1
# [8] = molecular target: Neu5Ac(a2-3)Gal(b1-4)[Fuc(a1-3)]GlcNAc(b1-3)Gal(b1-4)[Fuc(a1-3)]GlcNAc(b1-3)Gal(b1-4)[Fuc(a1-3)]GlcNAc
# Outline: as §1
# [9] = molecular target: Neu5Ac(a2-3)Gal6S(b1-4)[Fuc(a1-3)]GlcNAc
# Outline: as §1
# [10] = molecular target: Neu5Ac(a2-3)[Neu5Ac(a2-6)]GalNAc
# Outline: as §1
# [11] = molecular target: Neu5Ac(a2-8)Neu5Ac(a2-3)[GalNAc(b1-4)]Gal(b1-4)Glc
# Outline: as §1
binder,measurement,setting,value
B1,glycan array binding signal (z-score),Gal6S(b1-3)GlcNAc,-0.152
same,glycan array binding signal (z-score),GalNAc(b1-4)GlcNAc,-0.159
same,glycan array binding signal (z-score),Glc(b1-4)Glc,-0.115
same,glycan array binding signal (z-score),Glc(b1-6)Glc,-0.128
same,glycan array binding signal (z-score),[1],-0.124
same,glycan array binding signal (z-score),[2],-0.138
same,glycan array binding signal (z-score),[3],-0.132
same,glycan array binding signal (z-score),[4],-0.117
same,glycan array binding signal (z-score),[5],1.63
same,glycan array binding signal (z-score),[6],-0.148
same,glycan array binding signal (z-score),[7],3.29
same,glycan array binding signal (z-score),[8],1.58
same,glycan array binding signal (z-score),[9],1.5
same,glycan array binding signal (z-score),[10],-0.149
same,glycan array binding signal (z-score),[11],-0.127
